Test results: PubChem BioAssay AID1159580 (chemical genetic matrix, 2015)
The whole screen tested about 5,500 compounds, of which about 2,000 (36%) were called active. Another 18% or so got no clear call; they are omitted. No stated cut-off is given here; in the data, active means normalized growth mostly below about 0.91 (no sharp cut-off); inconclusive means no clear call, values can overlap the other calls; inactive means mostly above about 0.92. The list shows a part of the results.

Test: chemical genetic growth profiling, strain panel (AID 1159580);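 further: tested at 20 µM; growth read once vehicle control cultures reached saturation at 30 °C; 1 = growth at the plate median or of vehicle wells; lower values mean less growth of the strain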
Conditions: growth OD
[1] = S. cerevisiae deletion strains, locus YAL013W, strain DEP1, active compounds read low
[2] = S. cerevisiae deletion strains, locus YBR229C, strain ROT2, active compounds read low
[3] = S. cerevisiae deletion strains, locus YDL101C, strain DUN1, active compounds read low
[4] = S. cerevisiae deletion strains, locus YDR150W, strain NUM1, active compounds read low
[5] = S. cerevisiae deletion strains, locus YEL061C, strain CIN8, active compounds read low
[6] = S. cerevisiae deletion strains, locus YGR078C, strain PAC10, active compounds read low
[7] = S. cerevisiae deletion strains, locus YHR030C, strain SLT2, active compounds read low
[8] = S. cerevisiae deletion strains, locus YHR087W, strain rtc3, active compounds read low
[9] = S. cerevisiae deletion strains, locus YJR043C, strain POL32, active compounds read low
[10] = S. cerevisiae deletion strains, locus YJR075W, strain HOC1, active compounds read low
[11] = S. cerevisiae deletion strains, locus YLR039C, strain RIC1, active compounds read low
[12] = S. cerevisiae deletion strains, locus YLR058C, strain SHM2 (second series), active compounds read low
[13] = S. cerevisiae deletion strains, locus YLR085C, strain ARP6, active compounds read low
[14] = S. cerevisiae deletion strains, locus YLR262C, strain YPT6, active compounds read low
[15] = S. cerevisiae deletion strains, locus YML094W, strain GIM5, active compounds read low
[16] = S. cerevisiae deletion strains, locus YMR219W, strain ESC1, active compounds read low
[17] = S. cerevisiae deletion strains, locus YMR263W, strain SAP30, active compounds read low
[18] = S. cerevisiae deletion strains, locus YNL153C, strain GIM3, active compounds read low
[19] = S. cerevisiae deletion strains, locus YNL298W, strain CLA4 (second series), active compounds read low
[20] = S. cerevisiae deletion strains, locus YNL322C, strain KRE1, active compounds read low
[21] = S. cerevisiae deletion strains, locus YNR030W, strain Alg12, active compounds read low
[22] = S. cerevisiae deletion strains, locus YPL055C, strain LGE1, active compounds read low
[23] = S. cerevisiae deletion strains, locus YPL241C, strain CIN2, active compounds read low
[24] = S. cerevisiae deletion strains, locus YPR135W, strain CTF4, active compounds read low

Measured: normalized growth

CC(=O)c1ccc(Sc2ccccn2)c([N+](=O)[O-])c1
inactive: [1] 0.996 | [2] 1 | S. cerevisiae deletion strains, locus YCL061C, strain MRC1, active compounds read low 1.02 | [3] 1.01 | [4] 0.985 | [5] 0.974 | [6] 0.986 | [7] 0.71 | [8] 1.01 | S. cerevisiae deletion strains, locus YJL187C, strain SWE1, active compounds read low 0.98 | [9] 1.01 | [10] 0.973 | S. cerevisiae deletion strains, locus YKL190W, strain CNB1, active compounds read low 0.997 | [11] 0.849 | [12] 0.991 | [13] 0.835 | [14] 0.822 | [15] 0.983 | [16] 0.983 | [17] 0.993 | S. cerevisiae deletion strains, locus YMR307W, strain GAS1, active compounds read low 1.04 | S. cerevisiae deletion strains, locus YNL128W, strain TEP1, active compounds read low 0.967 | [18] 0.98 | [19] 0.934 | [20] 0.966 | [21] 0.99 | S. cerevisiae deletion strains, locus YOL006C, strain TOP1, active compounds read low 0.747 | [22] 0.976 | [23] 1.01 | [24] 0.927 | S. cerevisiae strains, strain wild type, active compounds read low 0.984

O=C(O)c1ccccc1Sc1c(C(=O)O)cc([N+](=O)[O-])cc1[N+](=O)[O-]
inactive: [1] 1.01 | [2] 1.01 | [3] 1.02 | S. cerevisiae deletion strains, locus YDL134C, strain PPH21, active compounds read low 0.976 | [4] 0.988 | [5] 0.994 | [6] 1.01 | [7] 1.01 | [8] 0.993 | [9] 1 | [10] 1 | [11] 1 | [12] 0.994 | [13] 0.989 | [14] 0.984 | [15] 1.08 | [16] 1.01 | [17] 0.994 | [18] 1.03 | [19] 0.964 | [20] 1.02 | [21] 1.01 | [22] 1.02 | [23] 1.08 | [24] 1.09
